Assay [1] concerns the target Cellular tumor antigen p53 (Homo sapiens) (UniProt P04637). The experiment in a line: TOX21_p53_BLA_p3_ratio: Tox21 HCT-116 p53 Agonism Beta-lactamase Assay, Ratio, Phase 3 (AID 2283596). The procedure, abridged:
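Cells were seeded at 4000/well, rested 5 h at 37C, then dosed with DMSO compound solutions (217-fold dilution) for 16 h. CCF4-AM substrate was loaded for 2 h at room temperature, and the 460/530 nm emission ratio was fitted for gain of signal versus DMSO.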

A short description of assay [2]: TOX21_p53_BLA_p4_viability: Viability Assessment in the Tox21 HCT-116 p53 Agonism Beta-lactamase Assay, Phase 4 (AID 2283597).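 Further: hits lower the luminescence signal meaning cytotoxicity.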 The method in brief: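 Cytotoxicity was inferred from loss of CellTiter-Glo luminescence. HCT116 cells had been dosed with compounds after 5 h plating, incubated 16 h at 37C and 5% CO2, and exposed to the CCF4-AM substrate for 2 h.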
The target of assay [3] is Cellular tumor antigen p53 (Homo sapiens) (UniProt P04637). The experiment in a line: TOX21_p53_BLA_p5_ratio: Tox21 HCT-116 p53 Agonism Beta-lactamase Assay, Ratio, Phase 5 (AID 2283599). The method in brief: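 HCT-116 cells carrying a p53-inducible beta-lactamase reporter were seeded at 4000 cells/well and dosed after 5 h with compound in DMSO (217-fold dilution). After 16 h at 37C, CCF4-AM substrate was added for 2 h, and the 460/530 nm emission ratio was scored as gain-of-signal versus DMSO.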
Sequence of Cellular tumor antigen p53 (Homo sapiens) (P04637 whole entry, looked up): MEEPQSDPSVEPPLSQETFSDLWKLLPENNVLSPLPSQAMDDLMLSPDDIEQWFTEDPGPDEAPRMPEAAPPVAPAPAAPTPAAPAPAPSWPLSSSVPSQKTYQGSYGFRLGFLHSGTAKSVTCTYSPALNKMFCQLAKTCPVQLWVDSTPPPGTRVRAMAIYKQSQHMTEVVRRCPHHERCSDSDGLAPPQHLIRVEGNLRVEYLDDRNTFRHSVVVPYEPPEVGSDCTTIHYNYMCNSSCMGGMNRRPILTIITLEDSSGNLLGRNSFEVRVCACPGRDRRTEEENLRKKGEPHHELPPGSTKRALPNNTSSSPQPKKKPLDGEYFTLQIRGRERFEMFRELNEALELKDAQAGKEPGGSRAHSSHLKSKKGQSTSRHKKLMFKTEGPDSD

Assay [4] can be described thus: TOX21_p53_BLA_p5_viability: Viability Assessment in the Tox21 HCT-116 p53 Agonism Beta-lactamase Assay, Phase 5 (AID 2283600). The method in brief:
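Luciferase-coupled ATP quantitation of cells treated for 16 h (37C, 5% CO2) with test chemicals delivered in DMSO via a 217-fold dilution; 4000 cells/well; reagent incubated 30 min at room temperature before luminescence reading.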

The target of assay [5] is Cellular tumor antigen p53 (Homo sapiens) (UniProt P04637). In words: TOX21_p53_BLA_p4_ratio: Tox21 HCT-116 p53 Agonism Beta-lactamase Assay, Ratio, Phase 4 (AID 2283601). The method in brief: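 HCT116 cells carrying an inducible beta-lactamase reporter were plated at 4000 cells/well, rested 5 h, then exposed to compounds in DMSO (217-fold dilution) for 16 h at 37C. CCF4-AM substrate was loaded 2 h at room temperature; 460/530 nm emission ratio scored gain-of-signal versus DMSO.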

Several values for one entry are separate records, joined by “and”; a condition that tells them apart may be missing. Equal values may be shown once. Results filed as inconclusive are left out. Some compounds were tested as several samples or in several runs, with calls that do not always agree. Activity calls are given as the source filed them. How the source made its calls: active means hit-call score of the fitted dose curve at least 0.9, where 1 is the maximum; inconclusive means response in the unintended direction; inactive means score below 0.9.

One may read the AC50 as the midpoint of the concentration-response curve, whichever way the signal moves. Turning to `COc1ccc(C(=O)/C(Br)=C\C(=O)O)cc1`, the AC50 is 14.4 µM (active) and 25.8 µM (active) in assay [1]; 76.7 µM (active) and 44.5 µM (active) in assay [2]; 21 µM (active) and 21.6 µM (active) in assay [3]; 39.1 µM (active) in assay [4]; 60 µM (active) and 27.2 µM (active) in assay [5]. For the same compound, the call in assay [4] was inactive.

For `C=CC(C)(O)CC/C=C(\C)CC` (configuration not stated), the outcome in assay [1], in assay [2] and in assay [3] was inactive.

Regarding `COC(=O)CC(C)CCC=C(C)C` (configuration not stated), the outcome in assay [1], in assay [2] and in assay [3] was inactive.

Take `CC(C)(C)N`: the result in assay [1] was inactive.

Consider `CC(C)(C)NC(=O)[C@H]1CC[C@H]2[C@@H]3CC[C@H]4NC(=O)C=C[C@]4(C)[C@H]3CC[C@]12C`, for which the outcome in assay [1] was inactive.

Take `C=C(C)C1CC=C(C)C(OC(C)=O)C1` (configuration not stated): the result in assay [1] was inactive.

Turning to `CC(CC(C)C)=NO`, the result in assay [1], in assay [2] and in assay [3] was inactive.

In the case of `CC1C(C)(C)C2=C(C(=O)CCC2)C1(C)C` (configuration not stated), the outcome in assay [1], in assay [2] and in assay [3] was inactive.

In the case of `CCCCC/C=C\C/C=C\CCCCCCCC(=O)O`, the AC50 in assay [1] was 72 µM (active); in assay [3] it was 86.3 µM (active). Besides, the result in assay [1], in assay [3] and in assay [5] was inactive.

For the compound `CC(C)(O)Cc1ccccc1`, the result in assay [1], in assay [2], in assay [3] and in assay [4] was inactive.

For the compound `CCCC/C=C/C=C\C=O`, the outcome in assay [1], in assay [2], in assay [3] and in assay [4] was inactive.

For the compound `C=C[Si](OCCOC)(OCCOC)OCCOC`, the outcome in assay [1], in assay [2], in assay [3] and in assay [4] was inactive.

Regarding `CCCCCCCOC(=O)c1ccc(O)cc1`, the AC50 was 74.5 µM (active) in assay [1], 51.3 µM (active) in assay [2], 74.3 µM (active) in assay [3] and 68.3 µM (active) in assay [5]. Moreover, the outcome in assay [1], in assay [2], in assay [3], in assay [4] and in assay [5] was inactive.

Turning to `O=C(O)/C=C/c1ccccc1`, the outcome in assay [1], in assay [2], in assay [3], in assay [4] and in assay [5] was inactive.

Source of the values: PubChem BioAssay (EPA / NIEHS).
